Only some compounds are listed: those with a hit (about 4.2% of all), similar ones and a draw of the others.
TRPV1 potentiator – potentiators of human vanilloid receptor 1 (TRPV1). potentiation, % at 8.33 µM. 0.02% of 320,000 active. TRPV1-expressing cells, Fluo-8 calcium influx, capsaicin EC20 potentiation. Q8NER1; in the data active = potentiation above about 80%; inconclusive = between about 30% and that limit
Target sequence (Q8NER1 whole entry, looked up): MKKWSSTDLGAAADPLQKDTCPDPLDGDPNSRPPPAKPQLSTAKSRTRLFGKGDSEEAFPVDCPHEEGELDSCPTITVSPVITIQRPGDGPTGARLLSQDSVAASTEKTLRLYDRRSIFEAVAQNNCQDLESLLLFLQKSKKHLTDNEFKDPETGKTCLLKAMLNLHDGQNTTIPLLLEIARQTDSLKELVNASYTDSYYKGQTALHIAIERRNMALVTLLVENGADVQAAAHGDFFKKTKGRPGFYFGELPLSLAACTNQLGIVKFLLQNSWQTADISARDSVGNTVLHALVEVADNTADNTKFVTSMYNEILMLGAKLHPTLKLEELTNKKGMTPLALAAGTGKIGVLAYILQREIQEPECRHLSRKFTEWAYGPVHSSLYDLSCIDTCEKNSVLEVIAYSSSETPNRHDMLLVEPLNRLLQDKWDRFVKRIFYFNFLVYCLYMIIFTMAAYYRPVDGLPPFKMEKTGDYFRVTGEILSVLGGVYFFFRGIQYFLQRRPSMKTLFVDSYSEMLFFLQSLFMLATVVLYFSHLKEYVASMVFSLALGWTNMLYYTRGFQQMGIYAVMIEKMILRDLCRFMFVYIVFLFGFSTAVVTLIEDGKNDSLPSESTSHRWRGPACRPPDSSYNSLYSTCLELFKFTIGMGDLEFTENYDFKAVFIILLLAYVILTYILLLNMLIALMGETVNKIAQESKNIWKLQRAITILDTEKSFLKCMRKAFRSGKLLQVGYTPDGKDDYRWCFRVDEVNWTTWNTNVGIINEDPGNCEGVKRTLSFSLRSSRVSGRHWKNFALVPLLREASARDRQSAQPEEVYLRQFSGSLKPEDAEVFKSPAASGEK
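TRPV1-expressing cells were cultured overnight at 35.5C and loaded with Fluo-8 calcium dye for 40 to 90 min at room temperature. After a 10 s baseline, compound was added and calcium influx was read kinetically for 3 min (ex 480/em 520 nm).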
TRPV1 ag – human TRPV1 agonism | Q8NER1 | TRPV1-expressing cells, Fluo-8 calcium influx, agonist mode | activation, % at 8.33 µM | 0.19% of 320,000 active; in the data active = activation above about 80%; inconclusive = between about 30% and that limit
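Fluo-8 calcium influx in TRPV1-expressing cells, kinetic read (ex 480/em 520 nm). Compound added and read 3 min for agonist activity, followed by capsaicin at EC20 final and 2 min further read for enhancement.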
D1 antagonist – blocks dopamine activation of the human D1 receptor. P21728. HEK293 TREx D1 cells, calcium flux, dopamine EC80; stronger effect = lower value. activity change, negative = inhibition, % at 10 µM. 3.2% of 360,000 active; in the data active = activity change below about -30%
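Compound effects on dopamine-evoked calcium signalling were measured in tetracycline-induced HEK293 Trex D1 cells. Dopamine at EC80 followed a 180 s compound pre-read, and fluorescence was tracked kinetically for 180 s more.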
D1 agonist – human D1 receptor agonism; P21728; HEK293 T-REx D1 cells, calcium flux, agonist mode; activation, % at 2 µM; 1% of 360,000 active; AID 504660; in the data active = activation above about 30%
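Inducible HEK293 T-REx D1 cells, force-coupled to calcium signalling, were plated at 4000 cells/well with tetracycline and held overnight at 30 C. After no-wash calcium dye loading, compound-evoked calcium rise over 180 s flagged agonists.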
D1 potentiator – human D1 dopamine receptor positive modulation; 0.036% of 360,000 active; P21728; HEK293 TREx D1 cells, calcium flux, dopamine EC20 potentiation; potentiation, % at 10 µM; in the data active = potentiation above about 30%
A number is an active result; . = inactive; ? = inconclusive; / = no result given; ! = not active in a repeat.

SMILES	TRPV1 potentiator	TRPV1 ag	D1 antagonist	D1 agonist	D1 potentiator
O=C(Nc1ccc(N2CCOCC2)cc1)Nc1ccc(Cl)c(Cl)c1	.	?	-30.8	.	.
O=C(OCn1ncc(Cl)c(Cl)c1=O)c1cccc(C(F)(F)F)c1	.	.	-36	.	.
CCOc1c(Cl)cc(CNc2ccc(S(N)(=O)=O)cc2)cc1OC	.	.	-41	.	.
N#C/C(=C\c1ccc([N+](=O)[O-])o1)c1nc2ccccc2[nH]1	.	.	.	41	.
Cc1nc2ccn(Cc3ccco3)c(=O)c2cc1C(=O)NCc1ccccc1	/	/	.	.	.
N=C(N)SCc1ccc(Cl)cc1Cl	.	.	.	34	.
O=C(NCc1ccco1)c1ccccc1-c1nc(-c2ccc(F)cc2)no1	.	.	-45	.	.
Cc1nnc2ccc(-c3cccc(NC(=O)c4ccco4)c3)nn12	.	.	-33	.	.
CN1CCc2c(sc(NC(=O)CSc3ccccc3)c2-c2nc3ccccc3s2)C1	.	?	-54	400	.
O=C(NCCSC1CCCCC1)c1ccccc1	.	?	-77	.	.
COc1ccc(N2C(=O)C3CCCN3C2=O)cc1 (stereo not given)	.	.	-34	.	.
CCOC(=O)CC(/C(C)=N\O)c1ccccc1 (stereo not given)	.	.	-75	.	.
COc1ccc(C2=CC(=O)C[C@H](c3ccc(OC)cc3)C2)cc1	.	.	-37	.	.
O=C(Nc1ccc(Br)cc1F)c1ccncc1	.	?	.	.	.
COc1ccc(CNCC(O)COc2ccc(C(C)(C)c3ccccc3)cc2)cc1 (stereo not given)	.	.	.	33	.
Cc1ccccc1-c1nc(CN2CCC(C(=O)NCCc3ccccc3)CC2)c(C)o1	/	/	.	.	.
CCOc1ccc(Nc2nc3c(S(=O)(=O)c4ccc(CC)cc4)nnn3c3ccc(Cl)cc23)cc1	/	/	.	.	.
Cc1noc(-c2ccc(C(F)(F)F)cc2)c1NC(=O)Nc1ccc(Cl)cc1	.	?	-42	.	.
O=C(CCC(=O)OCC(F)(F)C(F)F)Nc1ccc(F)cc1F	.	.	-60.4	.	.
CCn1c(-c2cc(-c3ccc(C)c(C)c3)nc3ccccc23)n[nH]c1=S	.	?	.	.	.
CCN1C(=S)SC(=O)C1=C1C=C(C)OC(C)=C1	/	/	.	.	.
C=CCn1c(SCC(=O)Nc2ccc(O)cc2)nc2sc(CC)cc2c1=O	.	?	-31	.	.
Cc1cc(NC(=O)C2CCN(S(=O)(=O)c3ccc(Br)s3)CC2)ccc1Br	/	/	.	.	.
CCOc1cc(/C=C(\C#N)C(=O)Nc2ccc(C)cc2)ccc1OCc1cc(=O)n2nc(CC)sc2n1	/	/	.	.	.
O=C(C1CCCN(S(=O)(=O)c2cccc3cccnc23)C1)N1CCN(c2ccc(F)cc2)CC1 (stereo not given)	/	/	-36	.	.
SMILES	TRPV1 potentiator	TRPV1 ag	D1 antagonist	D1 agonist	D1 potentiator
CC1CN(c2nc3ccccn3c(=O)c2/C=C(\C#N)S(=O)(=O)c2ccccc2)CC(C)O1 (stereo not given)	.	.	.	.	.
CC(=O)c1ccc(N2CCN(C(=O)Nc3ccc(C(C)C)cc3)CC2)cc1	.	100	-47	.	.
CN1CCCC(CN2c3ccccc3Sc3ccccc32)C1 (stereo not given)	.	.	.	42	.
Cc1cccc(Nc2n[nH]c(=S)s2)c1C	.	.	.	.	.
CCCCN(CC)CCCNC(=O)c1ccc2c(c1)NC(=O)CN2C	/	/	.	.	.
Cn1nnnc1SCC(=O)Nc1cccc([N+](=O)[O-])c1	.	.	.	.	.
COc1ccccc1C(=O)NNC(=S)NC(=O)c1sc2ccccc2c1Cl	.	.	.	213	.
COc1ccc2oc(C(=O)OCC(=O)NC3(C#N)CCCC3)c(C)c2c1	.	.	-49	.	.
O=C(Nc1ccncc1)Nc1cccc(Cl)c1Cl	.	?	.	.	.
CCc1ccc(CNC(=O)CN2CCSc3ccccc32)cc1	/	/	.	.	.
COC(=O)c1cc(Cl)cc(Cl)c1OS(=O)(=O)N(C)C	.	.	-30	.	.
Cc1cc(C(=O)NN=C2CCCCC2)c2ccccc2n1	.	.	-88.7	.	.
CCOc1ccc(C(CC(=O)Nc2cc(C)c(Cl)cc2OC)N2Cc3ccccc3C2=O)cc1OC (stereo not given)	/	/	.	.	.
COc1ccc(Nc2cc(C)c3c(O)cccc3n2)cc1	.	.	-33	.	.
CN(C)c1ccc(CN(CC2CCCO2)C(=O)COc2ccc(Cl)cc2)cc1 (stereo not given)	/	/	.	.	.
CC(/C=N/NC(=O)c1ccccc1F)=C\c1ccccc1	.	?	-35.2	.	.
O=C(CSc1nnnn1-c1cccc(Cl)c1)Nc1ccc2c(c1)CCC2	.	.	.	.	.
Cc1cccc(NS(=O)(=O)c2ccc3[nH]c(=O)cc(C(=O)OC(C)C(=O)Nc4ccc([N+](=O)[O-])cc4)c3c2)c1 (stereo not given)	.	.	.	.	.
O=C(c1ccc(Cl)cc1)[C@@H]1[C@@H]2C(=O)N(c3ccc(Cl)cc3)C(=O)[C@@H]2C2c3ccccc3C=NN21 (stereo not given in full)	.	.	-35	.	.
COc1ccc(CCNC(=O)C2CCN(Cc3nc(-c4ccccc4C)oc3C)CC2)cc1OC	.	.	-40.1	37.5	.
Cn1c(SCC(=O)N2CC(=O)Nc3ccccc32)nc2ccccc2c1=O	.	.	.	.	.
CCCS(=O)(=O)c1nc(S(=O)(=O)c2ccc(C)cc2)c(N(C)Cc2ccccc2)s1	/	/	.	35	.
Cc1cc2c(cc1S(=O)(=O)N(C)CC(=O)Nc1ccc(C#N)cc1)OCC(=O)N2	/	/	-54.9	.	.
Cc1cc(C(F)(F)F)c2sc(N)nc2n1	?	.	-53	.	.
N#C/C(=C\c1ccc(-c2ccccc2C(=O)O)o1)c1nc2ccccc2[nH]1	.	.	.	38	.
COc1ccc(OC)c(-c2cc(C(=O)NCc3ccco3)no2)c1	.	?	-34	.	.
CCOc1ccc(-n2nc3c(=S)[nH]nc(C)c3c2C)cc1	.	.	.	.	.
Cc1ccc(CCNC(=O)c2c[nH]c3ccc(S(=O)(=O)Nc4cccc(C(F)(F)F)c4)cc3c2=O)cc1	/	/	.	.	.
CN1C(=O)c2ccccc2Sc2ccc(NC(=O)Nc3ccccc3F)cc21	/	/	.	.	.
COc1ccc(CCNC(=O)C(=O)NCC(c2ccco2)S(=O)(=O)c2cccs2)cc1 (stereo not given)	/	/	/	.	.
